Reference: PubChem BioAssay (Tox21)
Results filed as inconclusive are left out. Calls of active or inactive are those of the source. Unless noted, calls come from the whole dose curve; as a rule, active = well fitted curve in the direction sought with a large enough effect in the repeat runs; inconclusive = weak or mixed curves; inactive = no such curve, though single readings can be large; an effect the other way counts as inactive or inconclusive.

Legend:
[1] = molecular target: Estrogen receptor (Homo sapiens) (UniProt P03372); assay: qHTS assay to identify small molecule antagonists of the estrogen receptor alpha (ER-alpha) signaling pathway using the BG1 cell line in the presence of 0.1 nM 17-beta-estradiol (AID 1259244); note: nearly all actives have a fitted effect of over 50% in size; note: potency is the fitted concentration of half-maximal effect
Method in brief: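 Cells: VM7Luc4E2, endogenous ER-alpha, 4x ERE-luc stable. Pre-culture 5 d, phenol red-free, charcoal-stripped FBS. Plated 24 h, compound + E2 0.1 nM final, 22 h 37C/5% CO2. Readout ONE-Glo luminescence.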

[2] = qHTS assay to identify small molecule HDAC inhibitors (AID 1259364); note: top concentration of the series differs between compounds; nearly all actives have a fitted effect of over 45% in size
Method in brief: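 Luminescence from a cell-permeant luminogenic class I/II HDAC substrate reports endogenous deacetylase activity in intact HCT-116 cells treated with compounds for 2 h.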

[3] = qHTS assay to identify small molecule HDAC inhibitors - cell viability counter screen (AID 1259365); note: series mostly up to about 92 µM; nearly all actives have a fitted effect of over 50% in size
Method in brief: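 After overnight seeding at 1,500 cells per well, wild-type HCT-116 cultures took up compounds in DMSO for 2hr at 37 C. Viable cell content came from luminescence with CellTiter-Glo.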

[4] = qHTS assay to identify small molecule agonists of the sonic hedgehog signaling (Shh) pathway - cell viability counter screen (AID 1259366); note: nearly all actives have a fitted effect of over 50% in size; note: potency is the fitted concentration of half-maximal effect
Method in brief: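 Same-well cytotoxicity read. Gli1-Luc reporter 3T3 cells; compounds 24hr, 37C/5% CO2; CellTiter-Fluor fluorescence.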

[5] = qHTS assay to identify small molecule antagonists of the sonic hedgehog signaling (Shh) pathway - cell viability counter screen (AID 1259367); note: nearly all actives have a fitted effect of over 55% in size; note: potency is the fitted concentration of half-maximal effect
Method in brief: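 After a 4 hr settling period, 3T3 Gli1-Luc cells were treated with DMSO-dissolved chemicals and conditioned medium, kept 24 hr at 37C in 5% CO2, and assayed for viability by CellTiter-Fluor fluorescence following 1 hr reagent incubation.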

[6] = qHTS assay to identify small molecule agonists of the sonic hedgehog signaling (Shh) pathway (AID 1259368; calls by dose curve;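 note: NIH/3T3-derived 3T3Gli1-Luc cells carrying a stable Gli1-driven firefly luciferase reporter; series mostly up to about 92 µM; nearly all actives have a fitted effect of over 15% in size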)
Method in brief: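 3T3Gli1-Luc (NIH/3T3 clone, stable Gli1-Luc); 4 hr pre-incubation, then cpd in DMSO 24 hr, 37 C/5% CO2; luciferase reagent 30 min RT; luminescence.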

[7] = qHTS assay to identify small molecule antagonists of the sonic hedgehog signaling (Shh) pathway (AID 1259369; calls by dose curve; note: nearly all actives have a fitted effect of over 45% in size; note: potency is the fitted concentration of half-maximal effect)
Method in brief: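 3T3Gli1-Luc, conditioned-medium-stimulated, 24hr cpd, 37C/5% CO2; Gli1-driven firefly Luc luminescence after 30min RT with luciferase reagent. Cells plated 4hr before cpd.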

[8] = qHTS assay to identify small molecule agonists of the estrogen receptor beta (ER-beta) signaling pathway - cell viability counter screen (AID 1259380); note: nearly all actives have a fitted effect of over 30% in size; note: potency is the fitted concentration of half-maximal effect
Method in brief: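 HEK293T ER-beta-UAS-bla; 2% CS-FBS; 6 hr pre-plate, 16 hr cpd at 37C/5% CO2; LiveBLAzer read first, then CellTiter-Glo 30 min RT, luminescence.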

[9] = qHTS assay to identify small molecule antagonists of the estrogen receptor beta (ER-beta) signaling pathway - cell viability counter screen (AID 1259382); note: nearly all actives have a fitted effect of over 55% in size; note: potency is the fitted concentration of half-maximal effect; for activity change, negative = cytotoxicity: series mostly up to about 92 µM
Method in brief: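 Cells: ER-beta-UAS-bla HEK293T, 2,000/well, 2% CS-FBS, 6 hr settle. Cpd + E2 (1nM final), 16 hr, 37C/5% CO2. Bla FRET substrate 2 hr RT, then CellTiter-Glo 30 min RT, luminescence.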

[10] = molecular target: Estrogen receptor (Homo sapiens) (UniProt P03372); assay: qHTS assay to identify small molecule agonists of the estrogen receptor alpha (ER-alpha) signaling pathway in the presence of an antagonist (AID 1259383; calls by dose curve; note: top concentration of the series differs between compounds; nearly all actives have a fitted effect of over 15% in size)
Method in brief: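 VM7Luc4E2, endog. ER-alpha + 4×ERE-luc; charcoal-stripped FBS, phenol red-free, 5 d; 24hr plating; +10.0nM ICI-182,780 (final); cpds 15 conc, 22hr, 37C/5% CO2; ONE-Glo luminescence.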

[11] = qHTS assay to identify small molecule agonists or antagonists of the thyroid stimulating hormone receptor (TSHR) signaling pathway - wild type cell line counter screen (AID 1259384; calls by dose curve)
Method in brief: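 Wild-type HEK293 cells were plated 18 h at 37 C/5% CO2, pin-dosed with compound plus Ro20-1724 medium, held 30 min at room temperature, then given cAMP-d2 and anti-cAMP-cryptate; fluorescence was read after 1 h. Fifteen concentrations, triplicate.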

[12] = molecular target: Thyrotropin receptor (Homo sapiens) (UniProt P16473); assay: qHTS assay to identify small molecule antagonists of the thyroid stimulating hormone receptor (TSHR) signaling pathway (AID 1259385; calls by dose curve; note: nearly all actives have a fitted effect of over 20% in size; note: potency is the fitted concentration of half-maximal effect)
Method in brief: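 TSHR-HEK293 cells were plated and held 18 h at 37C/5% CO2, then given compound plus Ro20-1724 and stimulated with TSH at 1.5 ng/mL final. After 30 min at room temperature, cAMP was detected with cAMP-d2/anti-cAMP-cryptate (1 h) by fluorescence.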

[13] = molecular target: Progesterone receptor (Homo sapiens) (UniProt P06401); assay: qHTS assay to identify small molecule agonists of the progesterone receptor (PR) signaling pathway (AID 1346784; calls by dose curve; note: nearly all actives have a fitted effect of over 30% in size)
Method in brief: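 Compounds were tested for PR agonism in HEK 293T cells bearing a beta-lactamase gene under UAS control. Treatment lasted 16 hr at 37C; signal came from fluorescence of a FRET substrate.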

[14] = qHTS assay to identify small molecule agonists of the androgen receptor (AR) signaling pathway in the presence of an antagonist - cell viability counter screen (AID 1259379); note: nearly all actives have a fitted effect of over 25% in size; note: potency is the fitted concentration of half-maximal effect;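 for activity change, negative = cytotoxicity: MDA-kb2 human breast cancer cells carrying an MMTV luciferase reporter; series mostly up to about 92 µM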
Method in brief: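 Cells: MDA-kb2 (MMTV-luc, AR and GR elements), 3,000/well, 5 hr settle. Added: nilutamide 3.0uM final, then compounds (15 conc.). Incubation: 16 hr, 37C, no CO2. Read-out: CellTiter-Fluor, 1 hr, fluorescence.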

[15] = molecular target: Androgen receptor (Homo sapiens) (UniProt P10275); assay: qHTS assay to identify small molecule agonists of the androgen receptor (AR) signaling pathway in the presence of an antagonist (AID 1259381; calls by dose curve; note: nearly all actives have a fitted effect of over 15% in size)
Method in brief: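 MDA-kb2 cells, 3,000/well, rested 5hr at 37C/0% CO2 → nilutamide 3.0uM final or buffer → compounds, 15 conc. → 16hr at 37C → ONE-Glo, 30min RT → luminescence.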

[16] = molecular target: Progesterone receptor (Homo sapiens) (UniProt P06401); assay: qHTS assay to identify small molecule antagonists of the progesterone receptor (PR) signaling pathway (AID 1346795; active = well fitted inhibition curve with a large enough effect in the signal ratio in the repeat runs, not every such curve was filed as active; the % refers to the signal ratio; note: potency is the fitted concentration of half-maximal effect)
Method in brief: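 In HEK293T cells bearing the PR-UAS-bla reporter, compound effects on promegestone-driven (1 nM) beta-lactamase expression are assessed after 16 hr using a fluorescent FRET substrate incubated 2 hr at room temperature.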

[17] = molecular target: Estrogen receptor beta (Homo sapiens) (UniProt Q92731); assay: qHTS assay to identify small molecule antagonists of the estrogen receptor beta (ER-beta) signaling pathway (AID 1259378; active = well fitted inhibition curve with a large enough effect in the signal ratio in the repeat runs, not every such curve was filed as active; the % refers to the signal ratio)
Method in brief: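 ER-beta-UAS-bla HEK293T (GripTite) cells in 2% charcoal-stripped FBS medium were preincubated 6 hr at 37C, dosed with compound, then stimulated with 1 nM E2 (final) for 16 hr; beta-lactamase reporter read by B/G FRET fluorescence after 2 hr substrate loading.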

[18] = qHTS assay to identify small molecule agonists of the estrogen receptor alpha (ER-alpha) signaling pathway in the presence of an antagonist - cell viability counter screen (AID 1259386);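 note: cells exposed to compounds for 22 h at 37 °C before the viability read; nearly all actives have a fitted effect of over 30% in size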; note: potency is the fitted concentration of half-maximal effect; for activity change, negative = cytotoxicity: series mostly up to about 92 µM
Method in brief: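 VM7Luc4E2, stripped-serum pre-culture 5 d; 24hr plating; +ICI-182,780 10.0nM final; cpds 15 conc, 22hr, 37C/5% CO2; CellTiter-Fluor added at 21hr, fluorescence 1hr later.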

[19] = molecular target: Estrogen receptor beta (Homo sapiens) (UniProt Q92731); assay: qHTS assay to identify small molecule agonists of the estrogen receptor beta (ER-beta) signaling pathway (AID 1259377; active = well fitted activation curve with a large enough effect in the signal ratio in the repeat runs, not every such curve was filed as active; the % refers to the signal ratio)
Method in brief: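 Read-out: beta-lactamase FRET fluorescence. Cell line: ER-beta-UAS-bla HEK293T in 2% charcoal-stripped FBS. Exposure: 16 hr at 37C. Substrate step: 2 h at room temperature.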
% is set by controls: 0 for no effect and ±100 for the full control effect.

Androgen receptor (Homo sapiens), sequence (P10275 whole entry, looked up): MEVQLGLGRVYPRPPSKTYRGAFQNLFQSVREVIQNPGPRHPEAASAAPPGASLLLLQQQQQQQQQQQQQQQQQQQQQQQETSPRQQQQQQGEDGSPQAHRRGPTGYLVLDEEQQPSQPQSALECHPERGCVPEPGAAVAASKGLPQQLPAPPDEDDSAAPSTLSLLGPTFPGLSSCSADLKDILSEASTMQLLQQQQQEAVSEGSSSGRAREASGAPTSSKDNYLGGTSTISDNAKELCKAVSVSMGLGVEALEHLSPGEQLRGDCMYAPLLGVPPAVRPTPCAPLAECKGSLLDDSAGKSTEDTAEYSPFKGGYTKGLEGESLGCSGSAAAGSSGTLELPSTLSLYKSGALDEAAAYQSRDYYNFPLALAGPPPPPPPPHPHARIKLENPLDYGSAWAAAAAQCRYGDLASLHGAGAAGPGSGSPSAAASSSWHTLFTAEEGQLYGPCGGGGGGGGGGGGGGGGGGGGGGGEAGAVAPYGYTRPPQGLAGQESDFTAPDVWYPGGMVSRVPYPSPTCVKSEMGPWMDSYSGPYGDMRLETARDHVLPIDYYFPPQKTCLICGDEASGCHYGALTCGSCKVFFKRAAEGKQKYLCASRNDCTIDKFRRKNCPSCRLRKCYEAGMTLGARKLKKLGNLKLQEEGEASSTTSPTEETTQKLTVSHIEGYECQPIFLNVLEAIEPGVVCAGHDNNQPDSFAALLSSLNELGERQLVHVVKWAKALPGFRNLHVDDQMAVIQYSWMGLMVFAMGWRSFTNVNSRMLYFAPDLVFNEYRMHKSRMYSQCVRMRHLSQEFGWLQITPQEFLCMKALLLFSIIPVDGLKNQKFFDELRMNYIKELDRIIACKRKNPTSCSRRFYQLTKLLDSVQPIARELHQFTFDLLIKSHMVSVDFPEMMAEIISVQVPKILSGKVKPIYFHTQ
Estrogen receptor (Homo sapiens), sequence (P03372 whole entry, looked up): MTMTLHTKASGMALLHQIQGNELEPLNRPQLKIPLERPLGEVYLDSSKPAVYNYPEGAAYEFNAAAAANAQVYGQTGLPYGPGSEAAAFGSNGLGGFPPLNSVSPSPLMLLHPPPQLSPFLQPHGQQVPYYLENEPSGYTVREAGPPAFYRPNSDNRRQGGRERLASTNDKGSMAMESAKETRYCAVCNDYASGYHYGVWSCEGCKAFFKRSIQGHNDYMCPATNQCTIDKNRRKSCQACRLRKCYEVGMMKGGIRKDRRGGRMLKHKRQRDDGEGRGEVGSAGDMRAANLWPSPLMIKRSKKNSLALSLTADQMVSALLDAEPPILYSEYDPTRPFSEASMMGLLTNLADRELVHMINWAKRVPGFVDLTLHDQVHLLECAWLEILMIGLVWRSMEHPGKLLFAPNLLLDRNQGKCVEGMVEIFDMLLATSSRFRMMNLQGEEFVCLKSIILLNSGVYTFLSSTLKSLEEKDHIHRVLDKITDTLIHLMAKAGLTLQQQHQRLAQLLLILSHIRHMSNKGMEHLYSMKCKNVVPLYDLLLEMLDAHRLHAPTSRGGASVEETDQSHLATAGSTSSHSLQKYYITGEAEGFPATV
Estrogen receptor beta (Homo sapiens), sequence (Q92731 whole entry, looked up): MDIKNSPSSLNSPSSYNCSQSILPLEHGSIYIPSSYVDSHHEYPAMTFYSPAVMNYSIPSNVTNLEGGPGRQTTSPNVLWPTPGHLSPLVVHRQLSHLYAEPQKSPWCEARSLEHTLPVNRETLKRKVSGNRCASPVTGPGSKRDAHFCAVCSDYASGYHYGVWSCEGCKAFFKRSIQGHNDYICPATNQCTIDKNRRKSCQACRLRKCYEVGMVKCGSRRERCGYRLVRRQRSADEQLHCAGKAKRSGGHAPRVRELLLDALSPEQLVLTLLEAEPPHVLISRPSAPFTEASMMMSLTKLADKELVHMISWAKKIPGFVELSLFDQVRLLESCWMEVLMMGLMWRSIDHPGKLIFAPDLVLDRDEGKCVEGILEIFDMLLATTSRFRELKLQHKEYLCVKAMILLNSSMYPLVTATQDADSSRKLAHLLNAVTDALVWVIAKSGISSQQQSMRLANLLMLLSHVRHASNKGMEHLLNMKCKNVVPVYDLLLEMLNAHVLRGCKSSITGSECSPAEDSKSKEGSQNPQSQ
Thyrotropin receptor (Homo sapiens), sequence (P16473 whole entry, looked up): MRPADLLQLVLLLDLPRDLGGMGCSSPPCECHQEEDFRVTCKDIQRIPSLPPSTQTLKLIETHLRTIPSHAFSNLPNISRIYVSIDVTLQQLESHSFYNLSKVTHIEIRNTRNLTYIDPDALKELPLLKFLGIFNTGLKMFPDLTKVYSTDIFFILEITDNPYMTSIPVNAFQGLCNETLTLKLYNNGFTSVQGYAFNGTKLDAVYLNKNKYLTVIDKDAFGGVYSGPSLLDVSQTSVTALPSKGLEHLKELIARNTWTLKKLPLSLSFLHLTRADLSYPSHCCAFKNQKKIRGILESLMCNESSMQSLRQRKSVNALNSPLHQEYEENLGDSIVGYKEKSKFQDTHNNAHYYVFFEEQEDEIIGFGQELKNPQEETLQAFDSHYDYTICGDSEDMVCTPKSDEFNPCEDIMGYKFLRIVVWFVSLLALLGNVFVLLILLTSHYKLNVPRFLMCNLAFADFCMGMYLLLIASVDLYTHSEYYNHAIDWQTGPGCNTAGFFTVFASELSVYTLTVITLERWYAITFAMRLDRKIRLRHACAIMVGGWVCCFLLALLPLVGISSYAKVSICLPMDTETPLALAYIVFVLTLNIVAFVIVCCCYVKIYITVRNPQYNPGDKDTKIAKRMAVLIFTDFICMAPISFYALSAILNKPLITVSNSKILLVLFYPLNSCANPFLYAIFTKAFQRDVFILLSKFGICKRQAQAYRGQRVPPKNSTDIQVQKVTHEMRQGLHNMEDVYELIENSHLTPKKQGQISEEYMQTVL
Progesterone receptor (Homo sapiens), sequence (P06401 whole entry, looked up): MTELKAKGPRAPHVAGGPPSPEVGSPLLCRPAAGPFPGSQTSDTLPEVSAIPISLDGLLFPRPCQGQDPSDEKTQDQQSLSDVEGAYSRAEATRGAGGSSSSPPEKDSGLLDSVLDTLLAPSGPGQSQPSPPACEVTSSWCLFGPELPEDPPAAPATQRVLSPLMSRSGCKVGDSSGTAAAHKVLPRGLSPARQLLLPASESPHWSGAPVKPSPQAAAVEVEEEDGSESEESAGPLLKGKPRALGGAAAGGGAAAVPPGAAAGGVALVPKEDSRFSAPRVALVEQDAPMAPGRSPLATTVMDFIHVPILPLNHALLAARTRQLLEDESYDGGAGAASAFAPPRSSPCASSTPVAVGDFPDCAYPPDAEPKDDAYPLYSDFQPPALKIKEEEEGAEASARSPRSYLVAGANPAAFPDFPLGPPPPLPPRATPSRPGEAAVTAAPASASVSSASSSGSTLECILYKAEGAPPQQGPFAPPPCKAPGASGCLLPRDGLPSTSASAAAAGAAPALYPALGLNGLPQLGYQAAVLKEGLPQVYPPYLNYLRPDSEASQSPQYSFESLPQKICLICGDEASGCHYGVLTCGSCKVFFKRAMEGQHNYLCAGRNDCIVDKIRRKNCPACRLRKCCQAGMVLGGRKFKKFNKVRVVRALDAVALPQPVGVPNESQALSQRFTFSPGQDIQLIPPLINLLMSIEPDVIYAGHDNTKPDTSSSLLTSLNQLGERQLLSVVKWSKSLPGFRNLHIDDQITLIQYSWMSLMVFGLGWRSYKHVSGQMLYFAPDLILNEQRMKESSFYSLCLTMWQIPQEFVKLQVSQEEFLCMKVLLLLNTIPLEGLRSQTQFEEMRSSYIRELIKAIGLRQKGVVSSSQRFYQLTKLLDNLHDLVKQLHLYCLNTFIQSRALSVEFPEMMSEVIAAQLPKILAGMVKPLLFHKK

CC(CN(C)C)CN1c2ccccc2CCc2ccccc21 (stereo unspecified)
inactive: Potency [1] | Potency [2] | Potency [3] | Potency [4] | Potency [5] | Potency [6] | Potency [10] | outcome [11] | outcome [13]
active: Potency [7] 2.37 µM | Potency [8] 26.6 µM | Potency [9] 23.7 µM | Potency [12] 29.8 µM

Clc1cccnc1
inactive: Potency [1] | Potency [2] | Potency [3] | Potency [4] | Potency [5] | Potency [6] | Potency [14] | Potency [8] | Potency [15] | Potency [9] | Potency [10] | outcome [11] | Potency [12] | Potency [16]

Cc1ccc(O)cn1
inactive: Potency [1] | Potency [2] | Potency [3] | Potency [4] | Potency [5] | Potency [6] | Potency [17] | Potency [14] | Potency [8] | Potency [15] | Potency [9] | Potency [10] | outcome [11] | Potency [12] | Potency [18]

CCOCN(C(=O)CS(=O)(=O)O)c1c(C)cccc1CC
inactive: Potency [1] | Potency [2] | Potency [3] | Potency [4] | Potency [5] | Potency [6] | Potency [19] | Potency [17] | Potency [14] | Potency [8] | Potency [9] | Potency [10] | outcome [11] | Potency [12] | Potency [18] | outcome [13] | Potency [16]

CC(C)c1ccccc1N
inactive: Potency [1] | Potency [2] | Potency [3] | Potency [4] | Potency [5] | Potency [6] | Potency [7] | Potency [14] | Potency [8] | Potency [9] | Potency [10] | outcome [11] | Potency [18] | outcome [13] | Potency [16]

CCc1cccc(C)c1
inactive: Potency [1] | Potency [2] | Potency [3] | Potency [4] | Potency [5] | Potency [6] | Potency [7] | Potency [8] | Potency [9] | Potency [10] | outcome [11] | Potency [16]

Cc1cncc(C)c1
inactive: Potency [1] | Potency [2] | Potency [3] | Potency [4] | Potency [5] | Potency [6] | Potency [19] | Potency [17] | Potency [14] | Potency [8] | Potency [9] | Potency [10] | outcome [11] | Potency [12] | Potency [18] | outcome [13] | Potency [16]

CCCC(C)CCC(C)=O (stereo unspecified)
inactive: Potency [1] | Potency [2] | Potency [3] | Potency [4] | Potency [5] | Potency [6] | Potency [14] | Potency [8] | Potency [15] | Potency [9] | Potency [10] | outcome [11] | Potency [12] | Potency [18] | outcome [13] | Potency [16]

C=CC(=C)CC/C=C(\C)CCC=C(C)C
inactive: activity change, negative = inhibition [1] 3.24% [at 19 µM] | activity change, negative = inhibition [2] 8.2% [at 19 µM] | activity change, negative = cytotoxicity [3] 3.69% [at 19 µM] | viability change, negative = cytotoxic [4] -6.51% [at 19 µM] | viability change, negative = cytotoxic [5] -4.46% [at 19 µM] | activity change [6] 0.047% [at 18.9 µM, hits give high values] | activation [19] 1.85% [at 19 µM] | activity, negative = inhibition [17] -20.6% [at 19 µM] | activity change, negative = cytotoxicity [14] 1.35% [at 19 µM] | activity change, negative = cytotoxicity [8] -10.3% [at 19 µM] | activity change, negative = cytotoxicity [9] -3.14% [at 19 µM] | activation [10] 1.51% [at 19 µM] | cAMP activity change [11] 3.85% [at 18.9 µM] | activity change, negative = inhibition [12] 0.374% [at 19 µM] | activity change, negative = cytotoxicity [18] -2.45% [at 19 µM] | activation [13] 0.395% [at 19 µM] | activity change, negative = inhibition [16] -8.93% [at 18.9 µM]

CCCCOC(=O)C(C)CC (stereo unspecified)
inactive: Potency [1] | Potency [2] | Potency [3] | Potency [4] | Potency [5] | Potency [6] | Potency [19] | Potency [17] | Potency [14] | Potency [8] | Potency [10] | outcome [11] | Potency [12]

C/C=C/C(=O)Oc1c(CCCCCC(C)C)cc([N+](=O)[O-])cc1[N+](=O)[O-]
inactive: Potency [2] | Potency [3] | Potency [6] | Potency [10] | outcome [11] | Potency [12]
active: Potency [1] 4.33 µM | Potency [4] 61.1 µM | Potency [5] 54.5 µM | Potency [7] 2.17 µM | Potency [14] 15.4 µM | Potency [8] 30.6 µM | Potency [9] 48.6 µM | Potency [18] 9.69 µM | Potency [16] 19.3 µM

Cn1cccc1
inactive: Potency [1] | Potency [2] | Potency [3] | Potency [4] | Potency [5] | Potency [6] | Potency [14] | Potency [8] | Potency [15] | Potency [9] | Potency [10] | outcome [11] | Potency [12] | Potency [18] | outcome [13] | Potency [16]

CCCCCCCCCCCCCCCC
inactive: Potency [1] | Potency [2] | Potency [3] | Potency [4] | Potency [5] | Potency [6] | Potency [7] | Potency [8] | Potency [9] | Potency [10] | outcome [11] | Potency [12] | Potency [18] | outcome [13] | Potency [16]

Clc1nc2ccccc2s1
inactive: Potency [1] | Potency [2] | Potency [3] | Potency [4] | Potency [5] | Potency [6] | Potency [7] | Potency [14] | Potency [8] | Potency [9] | Potency [10] | outcome [11] | Potency [12]

CC(C)=CCCC(C)O (stereo unspecified)
inactive: Potency [1] | Potency [2] | Potency [3] | Potency [4] | Potency [5] | Potency [6] | Potency [19] | Potency [17] | Potency [14] | Potency [8] | Potency [15] | Potency [9] | Potency [10] | outcome [11] | Potency [12] | Potency [18] | outcome [13] | Potency [16]
